# Bioassay records as filed in PubChem BioAssay.
# Rows were chosen to be rich in hits. Some 32% of all compounds tested hit in one or more screens of this group.
# PostGolgi ctrl: growth of the yeast control strain, post-Golgi counter-screen | inhibition, % at 10 µM | efflux-deficient yeast background strain, growth absorbance A615, 16 h | 5% of 98,000 active
# CYP2C9 activ: activators of human CYP2C9. activation factor at 5 µM. recombinant CYP2C9, luciferin-H conversion, luminescence; stronger effect = higher value; factor 1 = untreated enzyme, 0 = blocked. AID 1024. 1.4% of 96,000 active. P11712;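 active = activation factor of 2 or more for CYP2C9 at a 5 µM dose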;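 note: 0 = sulfaphenazole-blocked wells and 1 = vehicle-only wells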
# Target sequence (P11712 whole entry, looked up): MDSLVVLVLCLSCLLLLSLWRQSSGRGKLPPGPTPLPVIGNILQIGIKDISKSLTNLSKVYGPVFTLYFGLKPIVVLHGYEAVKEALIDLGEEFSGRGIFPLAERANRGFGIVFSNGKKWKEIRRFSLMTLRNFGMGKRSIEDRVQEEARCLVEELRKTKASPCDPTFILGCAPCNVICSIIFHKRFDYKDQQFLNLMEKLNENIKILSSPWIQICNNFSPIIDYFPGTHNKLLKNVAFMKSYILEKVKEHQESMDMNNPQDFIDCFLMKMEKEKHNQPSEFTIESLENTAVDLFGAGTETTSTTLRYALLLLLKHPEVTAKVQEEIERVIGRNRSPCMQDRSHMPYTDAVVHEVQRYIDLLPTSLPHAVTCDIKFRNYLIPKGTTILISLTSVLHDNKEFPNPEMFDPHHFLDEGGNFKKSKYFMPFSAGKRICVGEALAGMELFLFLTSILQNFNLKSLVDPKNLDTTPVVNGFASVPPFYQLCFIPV
# CYP2C9 inh: blocks human cytochrome P450 2C9. P11712. inhibition, % at 5 µM. 20% of 96,000 active. CYP2C9 Supersomes, luciferin-H conversion, luminescence;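 active = blocking of liver enzyme CYP2C9 beyond about 50% at 5 µM, limit read from the data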
# CYP2C19 inh: blocks human cytochrome P450 2C19 | P33261 | inhibition, % at 5 µM | 21% of 96,000 active | CYP2C19 Supersomes, luciferin-H EGE luminescence, 30 min | AID 778;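 active = CYP2C19 inhibition above a set limit at 5 µM in the primary screen, cut at about 50% in these data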;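 note: plate controls were negative control wells for no effect and 2.5 mM tranylcypromine positive control for full effect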
# CYP2C19 activ: activators of human cytochrome P450 2C19; activation factor at 5 µM; AID 1025; recombinant CYP2C19, luciferin-H EGE luminescence; stronger effect = higher value; 0 = fully inhibited enzyme, 1 = untreated enzyme; 96,000 tested, under 10 active;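 active = activation factor of at least 2 at 5 µM in the primary screen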;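 note: 0 = wells with 2.5 mM tranylcypromine and 1 = vehicle-only wells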
# PostGolgi yeast: growth inhibition of a yeast mutant, post-Golgi transport screen. post-Golgi transport phenotypic cell assay. inhibition, % at 10 µM. 0.9% of 98,000 active;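 note: yeast cells grown in 1536-well plates; yeast grown about 18 h at 30C before absorbance read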
# Numbers without * were called inactive; nt = not tested or not shown. Cut-off read from the data, not from the text of the source, unless noted: active = inhibition above about 30%; inactive = the rest.
SMILES,PostGolgi ctrl,CYP2C9 activ,CYP2C9 inh,CYP2C19 inh,CYP2C19 activ,PostGolgi yeast
O=c1[nH]c2c(n(C3CCCCC3)c1=O)CCC2,8.8,1.3,-31.4,-11.1,1.1,-1.3
CCCCC(SCC(=O)Nc1ccccc1)C(=O)O (stereo not drawn),6.7,0.3,70.5*,16.3,0.8,-10.8
O=C(Cc1cccs1)N1CCN(c2nc(-c3ccc(Cl)cc3)cs2)CC1,50.6*,0.1,90.8*,65.1*,0.3,0.8
COc1ccc(S(=O)(=O)N(C)c2ccc(C(=O)NCCC(C)C)cc2)cc1,21.8,0.1,92.2*,85.5*,0.1,-2.9
CC1(C)CC(=O)C(C2C3=C(CC(C)(C)CC3=O)Oc3ccccc32)=C(O)C1 (stereo not drawn),21.7,0.6,43.5,7.8,0.9,8.6
O=C(CN1C(=O)C2C3C=CC(C3)C2C1=O)N1CCc2ccccc2C1 (stereo not drawn),-7.0,1.1,-14.2,-8.1,1.1,7.4
O=C(NCC1CCCO1)C1CCC(=O)N1Cc1ccccc1Cl (stereo not drawn),0.8,1.1,-6.1,-5.3,1.1,0.5
Cc1ccc(-c2nnc(CSc3nnc4c5c(C)c(C)sc5nc(C(C)C)n34)o2)cc1,nt,0.7,31.0,43.6,0.6,nt
Cc1ccc(C)n1/N=C1/NC(=O)CS1,21.4,0.9,9.1,-15.1,1.2,-1.4
CC1CC(C)CN(C(=O)c2cc3c(s2)CCC3)C1 (stereo not drawn),3.3,0.9,11.4,6.2,0.9,-6.1
O=C(Nc1ccc2oc(-c3ccccc3)nc2c1)c1ccncc1,5.2,0.6,41.6,20.1,0.8,0.2
Cc1cc(CN2C(=O)c3ccccc3C2=O)cc(N2CCOCC2)c1,12.0,1.6,-61.2,46.9,0.5,-10.7
CC1CCc2nn(CC(=O)NCCC3=CCCCC3)cc2C1 (stereo not drawn),36.5*,0.7,29.8,18.7,0.8,-4.8
CN(C)c1ccc(C2C3C(=O)NC(=O)C3ON2c2ccc(Cl)cc2)cc1 (stereo not drawn),28.6,0.6,37.1,50.7*,0.5,-4.2
Cc1cc2cc(CCNC(=O)CC(C)(C)C)c(=O)[nH]c2cc1C,-5.8,1.2,-16.2,-11.1,1.1,-9.1
Oc1ccccc1-c1nc(N2CCCC2)c2ccccc2n1,21.7,1.1,-10.9,2.3,1,0.3
Cc1cc(N)ccc1NC(=O)c1ccccc1,21.0,1.1,-6.2,0.0,1,6.4
O=C(CSc1ccc2ccccc2n1)c1ccc2c(c1)OCO2,31.6*,0.7,32.8,27.7,0.7,9.1
Nc1cccc2c1C(=O)N(C(=O)c1ccc(S(=O)(=O)N3CCCCCC3)cc1)C2=O,4.0,0.4,57.0*,28.7,0.7,-1.9
CCOC(=O)c1nc[nH]c1C,-3.8,1,-1.5,-0.2,1,1.3
O=C(CCc1ccccc1)NC(NC(=S)Nc1ccc(Cl)cc1)C(Cl)(Cl)Cl (stereo not drawn),-7.8,0.1,92.5*,27.1,0.7,-2.5
CCCc1nc(SCc2cccnc2)c2c(=O)n(C)c(=O)n(C)c2n1,-0.3,0.1,89.5*,100.3*,0,22.7
Cc1cc(C)n(C(=O)CNC(=O)C2COc3ccccc3O2)n1 (stereo not drawn),4.0,nt,nt,nt,nt,-0.7
O=C(COc1ccccc1)NC(NC(=S)Nc1ccccc1O)C(Cl)(Cl)Cl (stereo not drawn),2.4,0.2,82.6*,92.7*,0.1,-1.6
Cc1ccc(SCCNC(=O)c2ccc(C)c(S(=O)(=O)Nc3ccccc3C)c2)cc1,25.0,0.3,68.2*,66.9*,0.3,-2.8
SMILES,PostGolgi ctrl,CYP2C9 activ,CYP2C9 inh,CYP2C19 inh,CYP2C19 activ,PostGolgi yeast
CCOC(=O)C1CCN(C(=O)C2CCN(S(=O)(=O)c3cc(Cl)ccc3Cl)CC2)CC1,-8.7,2.4*,-135.0,14.7,0.9,2.1
Cc1nnc(NC(=O)C2COc3ccccc3O2)s1 (stereo not drawn),16.0,0.1,85.5*,45.1,0.5,3.8
C=CCc1c(C)nc(SC)nc1Nc1ccc(C(C)=O)cc1,31.3*,0,97.2*,94.5*,0.1,6.0
CS(=O)(=O)c1ccc2nc(NC(=O)C3COc4ccccc4O3)sc2c1 (stereo not drawn),6.9,0.2,75.6*,-0.8,1,1.6
C/C(Cl)=C/CSc1nn2c(=O)c3ccccc3nc2s1,9.9,0.2,81.9*,74.4*,0.3,-2.1
CCOC(=O)c1c(NC(=O)CSc2ncn[nH]2)sc(C)c1C,5.0,0.1,85.3*,72.9*,0.3,-1.1
CCOc1ccc(S(=O)(=O)NCCC(=O)OCN2C(=O)c3ccccc3C2=O)cc1,3.8,0.6,41.7,70.5*,0.3,3.2
Cc1cc(C(=O)N2CCC(C(F)(F)F)n3nccc32)on1 (stereo not drawn),-7.6,1.1,-12.8,-0.3,1,-3.9
O=C(Nc1ccc(O)cc1)c1ccc(C(=O)c2ccccc2)o1,-0.1,0.8,16.3,15.0,0.8,3.3
COc1cccc(CSc2nnc(C(F)(F)F)n2Cc2ccc(F)cc2)c1,19.5,0.4,61.0*,39.4,0.6,22.1
O=C(O)C1CCC(=O)N1C1CCCC1 (stereo not drawn),-6.1,1.1,-10.8,-0.4,1,1.9
CCOc1ccc(NS(=O)(=O)c2ccc(OCC(=O)N3CCCC3)cc2)cc1,5.8,0.9,5.5,2.0,1,-3.0
CCOC(=O)c1nnn(-c2nonc2N)c1CN(C)Cc1ccccc1,22.6,0.2,82.6*,33.3,0.7,11.3
O=S(=O)(N1CCCCC1)N1CCN(c2ccccc2F)CC1,-3.3,1.3,-25.7,10.6,0.9,14.5
CCC(C)n1c(SCC(=O)NCc2ccco2)nnc1-c1cccc(S(=O)(=O)N2CCOCC2)c1 (stereo not drawn),-1.6,0.8,19.5,-5.9,1.1,15.8
O=C(CN(Cc1ccco1)C(=O)CCC(=O)Nc1ccccn1)NCCc1ccccc1,25.8,0.4,57.9*,68.7*,0.3,-19.4
COC(=O)c1ccc(NS(=O)(=O)c2cccc3cccnc23)cc1,3.2,0.9,7.7,-5.4,1.1,-1.2
CCOC(=O)N1CCC(N2Cc3cccc(C(=O)NCc4ccc(C)cc4)c3C2=O)CC1,12.1,0.3,70.1*,24.7,0.8,5.0
COc1ccccc1Nc1nc(-c2sc(NC(=O)c3ccco3)nc2C)cs1,4.6,0.4,62.9*,9.6,0.9,20.9
Cc1ccc(S(=O)c2ccc(C)cc2)cc1,1.5,1,1.7,31.6,0.7,-5.8
c1ccc(-n2nnnc2-n2cnc3ccccc32)cc1,2.2,0.6,43.8,82.2*,0.2,4.0
Cc1ccc(N2CCN(C(=O)c3ccccc3F)CC2)c(C)c1,41.9*,0.1,89.0*,100.4*,0,-0.7
Cc1cc(C)cc(OCc2nnc(SCC(=O)N3CCN(c4ccccc4)CC3)o2)c1,16.3,0.8,21.3,38.8,0.6,-4.1
Cc1cc(C)c(S(=O)(=O)N(C)CC(N)=O)c(C)c1,1.0,1.4,-38.0,-9.5,1.1,2.7
